Screens deposited in PubChem by National Center for Advancing Translational Sciences (NCATS).
DT40 TDP1 CPT: growth inhibition of DT40 Tdp1-/-;hTDP1 cells with camptothecin (screen for TDP1 inhibitors); Potency, µM (series often up to 46.2 µM), for the others: at the highest dose activity change, negative = growth inhibition, usual class: inhibitors; actives 12% (n = 420,000); chicken DT40 Tdp1-/-;hTDP1 cells + 20 nM CPT, ATP luminescence, 48 h; note: nearly all actives have a fitted effect of over 55% in size
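Cell growth measured by CellTiter-Glo luminescence after a minimum 48 h, 37 C compound exposure with 20 nM CPT in Tdp1-knockout DT40 cells stably expressing hTDP1, seeded 400/well; qHTS titration format.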
TDP1 inh: inhibitors of human tyrosyl-DNA phosphodiesterase TDP1; Q9NUW8; Potency, µM (highest dose often 130 µM), without a hit: at the top dose activity change, negative = inhibition, usual class: inhibitors; recombinant TDP1, AlphaScreen DNA substrate cleavage; AID 485290; actives 0.28% (n = 350,000); note: nearly all actives have a fitted effect of over 40% in size
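AlphaScreen read-out: signal falls as enzyme removes the 3' tyrosine-FITC from a 5'-biotinylated DNA oligo (15 nM, 5 min, RT). Enzyme was E. coli-made recombinant Tdp1 at 1 nM, exposed to compound for 15 min beforehand; beads 10 ug/ml, 10 min.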
Gal4-VP16 FLuc: inhibits Gal4-VP16 luciferase reporter, ROR gamma counter-screen | actives 3.5% (n = 310,000) | Potency, µM (titrated, usually from 53.6 µM), for the others: at the top dose activity, negative = inhibition, actives largely listed as inhibitors | Drosophila S2 Gal4-VP16 UAS-luciferase, luminescence, 20 h;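 note: Gal4-VP16 expression switched on by copper sulfate through the metallothionein promoter; nearly all actives have a fitted effect of over 50% in size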
TDP1 cell noCPT: qHTS for Inhibitors of human tyrosyl-DNA phosphodiesterase 1 (TDP1): qHTS in cells in absence of CPT; DT40 Tdp1-/- hTDP1 cells, no CPT, ATP luminescence, 48 h; Potency, µM (doses to about 46.2 µM), inactives show at the highest dose activity change, negative = growth inhibition, usual class: inhibitors; actives 15% (n = 420,000); AID 686978, 2013; note: nearly all actives have a fitted effect of over 55% in size
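Cells were dispensed at 400 per well, compounds added by pin tool, plates incubated ≥48 hr at 37 °C, then CellTiter-Glo added for 30 min at room temperature before luminescence reading. Line: DT40 Tdp1-/- complemented with hTDP1; camptothecin omitted.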
RORgamma inh: ROR gamma (mouse) transcription inhibition; P51450; Drosophila S2 Gal4-RORgamma UAS-luciferase reporter, 20 h; actives 5.4% (n = 310,000); Potency, µM (series often up to 53.6 µM), without a hit: at the highest dose activity change, negative = inhibition, actives largely listed as inhibitors; note: nearly all actives have a fitted effect of over 60% in size
Target sequence (P51450 whole entry, looked up, the tested form may be a part): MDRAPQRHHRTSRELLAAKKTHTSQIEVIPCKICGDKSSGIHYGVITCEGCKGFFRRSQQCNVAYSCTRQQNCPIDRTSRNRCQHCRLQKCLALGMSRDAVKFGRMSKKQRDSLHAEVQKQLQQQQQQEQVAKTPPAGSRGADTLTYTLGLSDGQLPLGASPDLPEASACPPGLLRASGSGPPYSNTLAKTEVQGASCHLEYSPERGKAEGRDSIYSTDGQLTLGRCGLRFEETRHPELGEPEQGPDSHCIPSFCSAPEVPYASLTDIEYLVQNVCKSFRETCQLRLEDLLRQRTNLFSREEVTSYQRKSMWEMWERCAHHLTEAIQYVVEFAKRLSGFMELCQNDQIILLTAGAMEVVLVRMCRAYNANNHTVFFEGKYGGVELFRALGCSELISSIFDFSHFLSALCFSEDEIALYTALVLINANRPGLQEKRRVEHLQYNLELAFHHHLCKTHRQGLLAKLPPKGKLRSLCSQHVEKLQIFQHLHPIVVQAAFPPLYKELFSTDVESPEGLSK
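Schneider cells (Drosophila), stable Gal4 DBD–ROR gamma + UAS-luc; 1 hr cmpd preincubation; Cu2+ induction 700 uM final; 20 hr ambient; luminescence.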
Starred values were filed as active, the others as inactive; ? = inconclusive; nt = no result given; [ ] = another dose, or the depositor's remark. A selection: hits, their analogues and other compounds. The true share with any hit is near 19%. Calls come from the whole dose curve; as a rule, active = well fitted curve in the direction sought with a large enough effect; inconclusive = small, poorly fitted or top-dose-only effect, or another doubt; inactive = no such curve, though single readings can be large; an effect the other way counts as inactive or inconclusive. % is set by controls: 0 for no effect and ±100 for the full control effect; potency is the fitted concentration of half-maximal effect.

SMILES	DT40 TDP1 CPT	TDP1 inh	Gal4-VP16 FLuc	TDP1 cell noCPT	RORgamma inh
Cc1cc(NC(=O)CSc2nc3c(C)cccc3cc2C#N)no1	?	-1%	-9%	15µM*	-6%
CCn1c(=O)cc(SCC(=O)NCc2ccc(C)cc2)c2ccccc21	?	-1%	3%	26µM*	-8%
Cc1ccccc1NC(=O)CSc1ccc(-c2ccco2)nn1	?	3%	14%	?	1%
O=C(NCCCc1ccccc1)Nc1ccccc1	-17%	1%	4%	-18%	30%
O=C1C[C@H](c2ccc(-c3ccccc3)cc2)N1S(=O)(=O)c1ccccc1[N+](=O)[O-]	nt	9%	-12%	nt	11%
Cc1cc(-c2ccccc2)nc(N(C)N)c1S(C)(=O)=O	-14%	4%	-6%	-10%	28%
CC(C)CCNC(=O)CN(Cc1ccccc1Cl)C(=O)CCC(=O)Nc1ccccn1	-23%	-10%	-2%	?	2%
Cn1c(=O)cc(SCC(=O)NCc2ccc(F)cc2)c2cc(Cl)ccc21	7.3µM*	5%	nt	13µM*	nt
CCNc1nnc(-c2ccccc2OC)s1	-18%	0%	5%	3%	-7%
COc1ccc(Cl)cc1NC(=O)CSc1nc(N2CCCCC2)nc(N2CCCCC2)n1	?	0%	-5%	16µM*	10%
CN(C)c1nc(-c2ccccc2)c2cnn(Cc3ccccc3)c2n1	?	16µM*	11%	-15%	-31%
CCOCCn1ccc2c(OCC(=O)Nc3cc(OC)ccc3OC)cccc2c1=O	?	0%	nt	9.2µM*	nt
CC(C)N1CCc2c(sc(NC(=O)c3ccc(S(=O)(=O)N4CCOCC4)cc3)c2C#N)C1	23µM*	-4%	-4%	21µM*	3%
COc1cc(OC)c2c(-c3cccc(-c4ccc(NC(C)=O)cc4)c3)cc(=O)oc2c1	4.1µM*	0%[56.1 µM]	-16%	5.8µM*	-18%
CNc1ncncc1-c1c(C)noc1C	?	nt	-3%	25%	11%
CCNC(=O)c1cc2c(=O)n3cccc(C)c3nc2n(Cc2ccc(C)cc2)c1=N	18µM*	1%	-5%	16µM*	-31%
CCn1cc(C(=O)NCc2cccnc2)c2cc(OC)c(OC)cc2c1=O	0%	1%	nt	-12%	4%[0.365 µM]
S=C(Nc1ccc(Cl)cc1)N(CCCN1CCOCC1)Cc1ccco1	20%	2%	1%	-4%	-23%
COc1ccc(/C=N/n2cnnc2)cc1Oc1nc(Cl)ncc1F	6%	-3%	-7%	9%	-1%
Cc1ccc(Cl)cc1NC(=O)c1cc2c(=O)n3cccc(C)c3nc2n1C	0.58µM*	3%	nt	0.52µM*	nt
COc1cc2c(cc1OC)CN(C(=O)c1ccc(OC)c(S(=O)(=O)N3CCCC3)c1)CC2	?	11%	nt	29µM*	nt
CCN(CC)C(=O)C1=C(C)N(CCCN2CCCC2=O)C(=O)C(CC(=O)NCCN2CCOCC2)C1 (stereo not given)	-3%	nt	nt	-20%	nt
CSC1=C(C#N)C(=O)NC(c2ccc(Cl)cc2)S1 (stereo not given)	?	nt	7%	16µM*	-9%
Cc1ccc(N2CN(Cc3ccco3)CNC2=S)c(C)c1	22%	4%	-3%	2%	-2%
Cc1cc(C)c2c(N)c(C(=O)c3ccc(Cl)cc3Cl)sc2n1	?	8%	-10%	18µM*	11%
SMILES	DT40 TDP1 CPT	TDP1 inh	Gal4-VP16 FLuc	TDP1 cell noCPT	RORgamma inh
Cc1cc(NC(=O)C(C)Oc2ccc(C(C)(C)C)cc2)no1 (stereo not given)	-10%	0%	5%	-7%	-3%
CC(=O)N1CCC[C@@]2(CCN(Cc3ccccc3)C2)C1	-3%	nt	9%	3%	2%
Cc1cc(C)c(NC(=S)NCCO)c(C)c1	2%	5%	2%	8%	-37%
O=C(COC(=O)COc1ccccc1)Nc1ccc(S(=O)(=O)N2CCOCC2)cc1	-23%	0%	8%	-19%	16%
COc1cc(C(O)c2nc3ccccc3s2)cc(OC)c1OC (stereo not given)	4.1µM*	1%	10µM*	9.2µM*	?
COc1cc(OC)c2c(-c3ccccc3)cc(=O)oc2c1C(CC(=O)N1CCOCC1)c1ccc(N(C)C)cc1 (stereo not given)	?	22%	-19%	?	?
CCOc1ccc(CNS(=O)(=O)c2ccc3[nH]c4c(c3c2)CCCC4)cc1OC	?	11%	nt	23µM*	nt
COc1cccc(CN(C)Cc2nc(C3CC3)no2)c1	1%	0%	9%	-17%	5%
COc1ccc(C(=O)Nc2cccc(-c3nc4ncccc4o3)c2C)cc1OC	-29%	7%	?	?	-28%
CCOC(=O)c1ccccc1NC(=O)N1CCC(N2CCN(Cc3ccccc3)C(=O)C2=O)CC1	-10%	-2%	nt	-28%	nt
CCOC(=O)[C@]12CCCC=C1N(Cc1ccccc1)C(=O)[C@H](CC(=O)NCc1cccs1)C2	-5%	nt	nt	-26%	nt
CCOC(=O)c1ccc(NC(=O)Cc2coc3cc(C)cc(C)c23)cc1	?	1%	nt	18µM*	nt
CC1CCC(NC(=O)CSc2nnnn2C)CC1 (stereo not given)	3%	1%	nt	-17%	nt
Cn1cc(CN(C(=O)Nc2ccc(Cl)c(Cl)c2)C2CCCCC2)c2ccccc21	2.3µM*	5%	nt	4.1µM*	nt
COc1ccc(-c2nc(N3CCN(C)CC3)sc2-c2ccc(OC)cc2)cc1	?	20%	-20%	29µM*	?
CCN1CCN(CC(O)COc2ccc3c(C)cc(=O)oc3c2)CC1 (stereo not given)	28%	-5%	8%	-11%	-1%
NC(=O)c1ccccc1OCC(=O)c1ccc(Cl)cc1	-32%	4%	9%	?	21%
CC(=O)Oc1ccc(C(=O)Nc2cccc(C(=O)c3cccc(NC(=O)c4ccc(OC(C)=O)cc4)c3)c2)cc1	?	nt	?	23µM*	14%
CC(=O)N1C(=O)C2(C(C#N)=C(N)Oc3c2c(C)nn3-c2ccccc2)c2ccccc21 (stereo not given)	23µM*	9%	-9%	?	-30%
Cc1c(C(=O)O)cccc1-n1c(C)cc(/C=N/NC(=O)c2cc3ccccc3o2)c1C	-8%	-4%	-10%	11%	2%
